Source: PubChem BioAssay (National Center for Advancing Translational Sciences (NCATS))
Most compounds without a hit are left out; they make up all but 10% or so of the library.
GLA inh pH 4.5 – blocks human alpha-galactosidase A at pH 4.5. activity change, negative = inhibition, % at 105 µM. purified enzyme, 4-MU-alpha-Gal fluorescence, pH 4.5. 230,000 tested, under 10 active. AID 1467;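 note: 0% = full activity with enzyme and -100% = basal without enzyme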
ALOX12 inhib – blocks human 12-lipoxygenase activity; P18054; 150,000 compounds, 0.12% hits; AID 1452; purified 12-hLO, xylenol orange hydroperoxide absorbance; Potency, µM (doses to about 57.1 µM), without a hit: at the highest dose activity change, negative = inhibition, actives largely listed as inhibitors; note: potency is the fitted concentration of half-maximal effect; nearly all actives have a fitted effect of over 55% in size
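Xylenol orange chromogenic assay: hydroperoxide from 12hLO oxidises Fe(II), giving red-shifted Fe(III)-XO absorbance. Conditions: 150 nM enzyme, 40 uM arachidonic acid, 25 mM Hepes pH 7.0, 0.01% Triton X-100, 30 min, room temperature.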
HPGD inh – HPGD (human) dehydrogenase inhibition; P15428; purified HPGD, NADH fluorescence kinetic, PGE2 substrate; Potency, µM, for the others: at the highest dose activity change, negative = inhibition, most hits filed as inhibitors; 150,000 compounds, 4.3% hits; AID 894; active = well fitted inhibition curve with a large enough effect, not every such curve was filed as active; inconclusive = small, poorly fitted or top-dose-only effect, or another doubt; inactive = no such curve, though single readings can be large or run the other way; note: potency is the fitted concentration of half-maximal effect
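NADH formation kinetics: reaction with 30 uM PGE2 and 1 mM NAD+ (final), 20 nM enzyme, Tris-HCl pH 8 with Tween 20, after 15 min compound preincubation at room temperature. Fluorescence change, last versus first of five reads.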
ALDH1A1 inh – ALDH1A1 (human) enzyme inhibition; Potency, µM (top dose mostly 75.3 µM), inactives show top-dose activity, negative = inhibition, hits mostly inhibitors; 220,000 compounds, 7.3% hits; Purified ALDH1A1, NADH fluorescence, propionaldehyde substrate; P00352; AID 1030; active = well fitted inhibition curve with a large enough effect, not every such curve was filed as active; inconclusive = small, poorly fitted or top-dose-only effect, or another doubt; inactive = no such curve, though single readings can be large or run the other way;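 note: potency is the fitted concentration of half-maximal effect; plate controls were no enzyme wells and a reference inhibitor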
Target sequence (P00352 whole entry, looked up): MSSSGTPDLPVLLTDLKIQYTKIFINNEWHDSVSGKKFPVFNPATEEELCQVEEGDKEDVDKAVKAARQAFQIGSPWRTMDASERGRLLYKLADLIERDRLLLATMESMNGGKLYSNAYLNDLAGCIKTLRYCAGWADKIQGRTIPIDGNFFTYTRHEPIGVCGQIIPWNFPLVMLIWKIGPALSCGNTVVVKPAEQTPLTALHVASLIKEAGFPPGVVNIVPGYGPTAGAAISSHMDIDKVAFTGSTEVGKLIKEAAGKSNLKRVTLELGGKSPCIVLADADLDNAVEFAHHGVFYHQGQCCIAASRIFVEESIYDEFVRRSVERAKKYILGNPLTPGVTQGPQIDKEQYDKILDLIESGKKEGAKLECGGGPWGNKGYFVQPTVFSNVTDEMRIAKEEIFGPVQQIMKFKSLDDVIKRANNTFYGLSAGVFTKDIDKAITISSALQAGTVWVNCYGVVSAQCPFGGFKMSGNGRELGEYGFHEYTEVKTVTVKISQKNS
PNC inhibitor – perinucleolar compartment assembly inhibition; activity change (PNC), negative = inhibition, % at 10 µM; PC3M PTB-GFP, PNC prevalence imaging, 16 h; hits give low values; 140,000 compounds, 3.1% hits; AID 2417;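 active = readout at or below -70, meaning at least 70% loss of cells showing the perinucleolar compartment, a nuclear body marking cancer cells; inconclusive = readout between -30 and a set limit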;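 note: plate controls were DMSO wells for no effect and camptothecin positive control wells for full effect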
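Read-out is percentage of cells bearing a perinucleolar compartment, from automated 20x imaging of fixed, Hoechst-stained PC3M PTB-GFP cells. Cells were seeded 4 h, then exposed 16 h to compound (23 nl of library stock) in duplicate plates.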
aGal spleen mod – alpha-galactosidase A (human) modulation; P06280; human spleen homogenate, 4MU-alpha-Gal fluorescence, 40 min; Potency, µM (highest dose often 80 µM), inactives show at the highest dose activity change, negative = inhibition, most hits filed as inhibitors; 240,000 compounds, 0.008% hits; AID 2107;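 note: potency is the fitted concentration of half-maximal effect; 0% = enzyme with vehicle and -100% = no enzyme basal signal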
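Human spleen homogenate (1 ug) was the enzyme source, with 4-methylumbelliferyl-alpha-D-galactopyranoside (1 mM final) in pH 5.0 citrate buffer with 0.01% Tween-20. Compounds were titrated; after 40 min at 37C, NaOH/glycine stop, 4-MU fluorescence read; AC50 from Hill fits.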
An asterisk follows results filed as active; ? = inconclusive; nt = not tested or not shown; ! = not confirmed by another sample; [ ] = remark or other dose. Unless noted, calls come from the whole dose curve; as a rule, active = well fitted curve in the direction sought with a large enough effect; inconclusive = small, poorly fitted or top-dose-only effect, or another doubt; inactive = no such curve, though single readings can be large; an effect the other way counts as inactive or inconclusive. Unless noted, % is set by controls: 0 for no effect and ±100 for the full control effect.

SMILES	GLA inh pH 4.5	ALOX12 inhib	HPGD inh	ALDH1A1 inh	PNC inhibitor	aGal spleen mod
Cc1c(NC2(C#N)CCCC2)c(=O)n(-c2ccccc2)n1C	-3.0	nt	nt	4.0%	nt	-20.1%
CCCSc1ncnc2c1oc1ccccc12	-1.2	-4.7%	20µM*	?	24.1	0.7%
C#CCNc1nc(CC)nc2c1nnn2Cc1ccccc1F	6.2	-3.2%	nt	7.94µM*	-14.0	2.7%
CC(OC(=O)c1cccnc1)C(=O)NCc1ccc2c(c1)OCO2 (centres undefined)	4.5	1.0%	nt	-1.0%	20.5	-3.4%
CCC(C)[C@H](Nc1nc(-c2ccccc2)nc2c1oc1ccccc12)C(=O)O (some centres undefined)	-0.5	2.8%	-6.1%	0.794µM*	76.0	-2.3%
Cc1nc(CC(=O)c2ccc(O)c(C)c2O)cs1	-0.4	nt	nt	nt	nt	-1.0%
CCOc1ccc(C(=O)NCC(=O)N2CCc3ccccc3C2)cc1OCC	-6.3[21.1 µM]	nt	nt	-2.3%	nt	-4.8%
CCOc1ccc(NC(=O)CSc2nc3cccnc3n2CCOC)cc1	1.6	13.9%	-16.5%	28.2µM*	-7.8	14.4%
CC(CO)(CO)Nc1ncnc2ccccc12	nt	1.7%[11.4 µM]	-1.5%	17.1%[13.5 µM]	nt	nt
CS(=O)(=O)N1CCC2(CCN(C(=O)Nc3cccc(F)c3)CC2)CC1	nt	-0.8%	0.2%	40.1%	nt	-6.8%
COc1ccc(OC)c(NC(=O)CC2SC(=NCc3ccccc3)NC2=O)c1 (centres undefined)	-2.6	nt	nt	39.8µM*	nt	2.9%
CC(C)CC(=O)NCc1ccc(F)cc1	9.8	8.8%	15.8µM*	-5.5%	51.2	-0.7%
COc1ccccc1-n1c(SCC(=O)Nc2ccc(F)cc2)nc2c(c1=O)SCC2	-4.6	-3.0%	-16.2%	11.2µM*	24.8	-5.3%
Cc1ccc(O)c(-c2cc(-c3ccccc3C)[nH]n2)c1	-11.7	-21.4%	22.4µM*	5.8%	22.8	1.7%
CC(C)(C)NC(=O)CSc1nsc(SCC(=O)NC(C)(C)C)c1C#N	6.6	-3.9%	-12.9%	5.8%	24.9	14.8%
O[C@]1(c2ccccc2)c2ccccc2NC2=NCCN21	nt	-3.1%[11.4 µM]	1.5%	14.6%[13.5 µM]	nt	nt
CCCN1C(=O)C(NC(C)=O)c2ccccc21 (centres undefined)	-10.3	5.2%	-3.5%	0.126µM*	47.9	-0.5%
COCCNc1cc(-c2ccccc2C)ncn1	nt	nt	nt	?	nt	-4.1%
COc1ccccc1CCNC(=O)c1ccc(C)o1	5.9	-1.2%	8.91µM*	-2.0%	29.9	-1.1%
CC(=O)OCC(=O)[C@]1(O)C(OC(C)=O)CC2C3CCC4=CC(=O)C=C[C@@]4(C)[C@]3(F)C(O)C[C@]21C (some centres undefined)	5.8	-0.4%	-3.7%	6.9%	nt	2.3%
C[C@@H]1Nc2ccc(Cl)cc2S(=O)(=O)N1	0.5	-3.1%	?	?	nt	9.8%
COCCNC(=O)c1noc2c1CCc1cc(OC)ccc1-2	-0.5	-3.2%	25.1µM*	-1.5%	37.4	-4.4%
COc1cc(=O)n2c(n1)SCCC2	3.4	3.4%	-5.3%	-0.3%	60.4	-4.4%
O=C(O)c1cncc(C(=O)O)c1	nt	-1.9%[11.4 µM]	-3.8%	5.3%[13.5 µM]	nt	nt
COc1cccc(-c2nn(-c3ccccc3)cc2CN(C)C(C)c2ccon2)c1 (centres undefined)	-8.0	nt	nt	-31.7%	nt	-19.0%
O=C(OCC(=O)N1CCCCC1)c1cc(NS(=O)(=O)c2ccc(Cl)c([N+](=O)[O-])c2)ccc1O	-4.6	0.4%	8.91µM*	-4.9%	-1.5	7.8%
O=C(CN1CCCC1)Nc1ccc(NC(=O)Nc2ccccc2)cc1	-6.7	1.2%	-1.7%	7.3%	-20.4	4.9%
COc1ccc(S(=O)(=O)NC(C)(C)C)cc1-c1nnc2c3ccccc3c(C)nn12	10.8	4.0%	-28.8%	5.9%	35.9	1.7%
Cn1cc(Br)c(C(=O)NC(=S)N2CCN(c3ccccn3)CC2)n1	5.4	-3.7%	-10.8%	-3.3%	-86.4*	-0.4%
